Reference: PubChem BioAssay (Tox21)
Inconclusive results are not listed. Activity calls are given as the source filed them. Unless noted, calls come from the whole dose curve; as a rule, active = well fitted curve in the direction sought with a large enough effect in the repeat runs; inconclusive = weak or mixed curves; inactive = no such curve, though single readings can be large; an effect the other way counts as inactive or inconclusive.

Legend:
[1] = qHTS assay to identify small molecule antagonists of the retinoic acid receptor (RAR) signaling pathway (AID 1159552; note: nearly all actives have a fitted effect of over 50% in size; note: potency is the fitted concentration of half-maximal effect)
Method in brief: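 Retinol at 1 uM final stimulated RARE-luciferase expression in C3RL4 cells exposed to test compounds for 6 hr at 37 C. Reduced luminescence, read 30 min after detection reagent, indicated pathway antagonism.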

[2] = qHTS assay to identify small molecule antagonists of the estrogen related receptor (ERR) signaling pathway - cell viability counter screen (AID 1224818);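 note: series mostly up to about 46 µM; viability measured after 17.5 h of compound exposure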
Method in brief: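 ERR reporter cells plated 6 h at 37 C/5% CO2, then compounds in DMSO pin-transferred and incubated 17.5 h at 37 C. Viability read as CellTiter-Fluor fluorescence after 30 min at 37 C.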

[3] = qHTS assay to identify small molecule antagonists of the estrogen related receptor (ERR) signaling pathway (AID 1224819; note: potency is the fitted concentration of half-maximal effect; nearly all actives have a fitted effect of over 50% in size)
Method in brief: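 ERR reporter cells were plated at 2,000 cells/well and left 6 h at 37 C/5% CO2 before pin-tool transfer of compounds in DMSO. After 18 h at 37 C, One-Glo was added and luminescence was read 30 min later at room temperature.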

[4] = qHTS assay to identify small molecule agonists of the estrogen related receptor (ERR) signaling pathway (AID 1224820)
Method in brief: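 Cells: ERR line from NTP, 2,000/well. Pre-incubation 6 h, 37 C/5% CO2. Compound (DMSO) pin transfer, 18 h 37 C. One-Glo, 30 min RT, luminescence.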

[5] = qHTS assay to identify small molecule agonists of the estrogen related receptor signaling pathway with the pleiotropic PPARgamma coactivator (PGC) (AID 1224823)
Method in brief: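 Steps: plate PGC/ERR cells at 2,000 cells/well; incubate 6 h, 37 C/5% CO2; pin-transfer compounds (DMSO); incubate 18 h, 37 C; add One-Glo; 30 min RT; read luminescence.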

[6] = qHTS assay to identify small molecule antagonists of the estrogen related receptor (ERR) signaling pathway from Tox21 library - cell viability counter screen (AID 1224834); note: nearly all actives have a fitted effect of over 30% in size; note: potency is the fitted concentration of half-maximal effect
Method in brief: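 ERR reporter cells were plated 6 h before compound addition, then exposed to test compounds in DMSO for 17.5 h at 37 C. Viability was read as CellTiter-Fluor fluorescence after a 30-minute incubation at 37 C.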

[7] = qHTS assay to identify small molecule agonists of the constitutive androstane receptor (CAR) signaling pathway - cell viability counter screen (AID 1224836); note: nearly all actives have a fitted effect of over 45% in size; note: potency is the fitted concentration of half-maximal effect
Method in brief: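 Cells were seeded and incubated 4 hrs. Compounds were added across 15 concentrations together with PK11195 at 0.75 uM final. Plates were incubated 23 hrs at 37 C. CellTiter-Fluor was added and fluorescence measured.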

[8] = qHTS assay to identify small molecule antagonists of the constitutive androstane receptor (CAR) signaling pathway - cell viability counter screen (AID 1224837); note: nearly all actives have a fitted effect of over 45% in size; note: potency is the fitted concentration of half-maximal effect
Method in brief: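 HepG2 cells stably expressing hCAR and a CYP2B6-2.2kb reporter were plated and pre-incubated 4 hr at 37 C/5% CO2, then given compounds at 15 concentrations plus 50 nM CITCO (final). After 23 hr, viability was read by CellTiter-Fluor fluorescence.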

[9] = qHTS assay to identify small molecule antagonists of the estrogen related receptor signaling pathway with the pleiotropic PPARgamma coactivator (PGC) from Tox21 10K library (AID 1224841; call rule not given here; note: actives are mostly falling curves and most rising ones were filed inactive; nearly all actives have a fitted effect of over 50% in size; note: potency is the fitted concentration of half-maximal effect)
Method in brief: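 PGC/ERR reporter cells were seeded at 2,000 cells/well and held 6 hours at 37 C/5% CO2 before pin-tool addition of compounds in DMSO. After 18 hours at 37 C, One-Glo was added and luminescence read after 30 minutes at room temperature.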

[10] = molecular target: Luciferin 4-monooxygenase (Photinus pyralis) (UniProt P08659); assay: qHTS assay to identify small molecule inhibitors of firefly luciferase (AID 1224835); note: nearly all actives have a fitted effect of over 25% in size; note: potency is the fitted concentration of half-maximal effect
Method in brief: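 Inhibition of purified Photinus luciferase is measured by luminescence. Substrate levels (D-luciferin, ATP) sit at their KM values. Each compound is tested in a concentration series.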

[11] = qHTS assay to identify small molecule agonists of the estrogen related receptor signaling pathway with the pleiotropic PPARgamma coactivator (PGC) from Tox21 10K library (AID 1224842); note: nearly all actives have a fitted effect of over 15% in size
Method in brief: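 Luminescence from One-Glo (30 min, room temperature) measured after PGC/ERR cells had 18 h at 37 C with pinned compound (23 nL in DMSO). Cells had been seeded at 2,000 per well and pre-incubated 6 h.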

[12] = molecular target: Thyrotropin receptor (Homo sapiens) (UniProt P16473); assay: qHTS assay to identify small molecule agonists of the thyroid stimulating hormone receptor (TSHR) signaling pathway (AID 1224843; calls by dose curve; note: nearly all actives have a fitted effect of over 45% in size)
Method in brief: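 Screening of the Tox21 10K collection used HEK293 cells engineered with TSHR at 800 cells per well. After a 30-min room-temperature compound exposure, HTRF cAMP reagents were added and fluorescence recorded 1 h later.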

[13] = qHTS assay to identify small molecule antagonists of the estrogen related receptor signaling pathway with the pleiotropic PPARgamma coactivator (PGC) from Tox21 10K library - cell viability counter screen (AID 1224840; active = well fitted cell-killing curve with a large enough effect in the repeat runs, not every such curve was filed as active; note: nearly all actives have a fitted effect of over 40% in size; note: potency is the fitted concentration of half-maximal effect)
Method in brief: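 PGC/ERR cells were seeded at 2,000 cells/well and left 6 hours at 37 C/5% CO2 before pin-tool addition of compounds in DMSO. After 17.5 hours at 37 C, CellTiter-Fluor was added and fluorescence read 30 minutes later.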

[14] = qHTS assay to identify small molecule agonists of the hypoxia (HIF-1) signaling pathway - cell viability counter screen (AID 1224844; calls by dose curve; note: nearly all actives have a fitted effect of over 50% in size; note: potency is the fitted concentration of half-maximal effect)
Method in brief: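 HRE-bla ME-180 cells in medium with 0.5% dialyzed FBS were preincubated 5 hrs at 37C, exposed to compounds for 17 hrs, then viability was read as CellTiter-Glo luminescence after 30 min at room temperature, in the reporter wells.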

[15] = molecular target: Nuclear receptor subfamily 1 group I member 3 (Homo sapiens) (UniProt Q14994); assay: qHTS assay to identify small molecule antagonists of the constitutive androstane receptor (CAR) signaling pathway (AID 1224838); note: nearly all actives have a fitted effect of over 40% in size; note: potency is the fitted concentration of half-maximal effect
Method in brief: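 HepG2 cells stably co-transfected with hCAR and a CYP2B6-2.2kb luciferase reporter were seeded 4 h before compound addition at 15 concentrations. Cells were stimulated with 50 nM CITCO (final) for 24 h at 37 C; luciferase luminescence was then read.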

[16] = molecular target: Nuclear receptor subfamily 1 group I member 3 (Homo sapiens) (UniProt Q14994); assay: qHTS assay to identify small molecule agonists of the constitutive androstane receptor (CAR) signaling pathway (AID 1224839);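 note: HepG2 cells stably carrying human CAR and a CYP2B6 luciferase reporter; series mostly up to about 92 µM; nearly all actives have a fitted effect of over 15% in size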
Method in brief: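 Cells were plated and incubated 4 hrs, then dosed with compounds at 15 concentrations. PK11195 was added to 0.75 uM final. After 24 hrs at 37 C, luciferase luminescence was measured.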

[17] = qHTS assay to identify small molecule agonists of the retinoic acid receptor (RAR) signaling pathway (AID 1159553)
Method in brief: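 C3RL4 cells carrying a RARE luciferase reporter were plated overnight at 37 C, then exposed to compounds in DMSO for 6 hr at 37 C and 5% CO2. Luminescence was read 30 min after luciferase reagent addition at room temperature.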

Measured: Potency

Sequence of Thyrotropin receptor (Homo sapiens) (P16473 whole entry, looked up): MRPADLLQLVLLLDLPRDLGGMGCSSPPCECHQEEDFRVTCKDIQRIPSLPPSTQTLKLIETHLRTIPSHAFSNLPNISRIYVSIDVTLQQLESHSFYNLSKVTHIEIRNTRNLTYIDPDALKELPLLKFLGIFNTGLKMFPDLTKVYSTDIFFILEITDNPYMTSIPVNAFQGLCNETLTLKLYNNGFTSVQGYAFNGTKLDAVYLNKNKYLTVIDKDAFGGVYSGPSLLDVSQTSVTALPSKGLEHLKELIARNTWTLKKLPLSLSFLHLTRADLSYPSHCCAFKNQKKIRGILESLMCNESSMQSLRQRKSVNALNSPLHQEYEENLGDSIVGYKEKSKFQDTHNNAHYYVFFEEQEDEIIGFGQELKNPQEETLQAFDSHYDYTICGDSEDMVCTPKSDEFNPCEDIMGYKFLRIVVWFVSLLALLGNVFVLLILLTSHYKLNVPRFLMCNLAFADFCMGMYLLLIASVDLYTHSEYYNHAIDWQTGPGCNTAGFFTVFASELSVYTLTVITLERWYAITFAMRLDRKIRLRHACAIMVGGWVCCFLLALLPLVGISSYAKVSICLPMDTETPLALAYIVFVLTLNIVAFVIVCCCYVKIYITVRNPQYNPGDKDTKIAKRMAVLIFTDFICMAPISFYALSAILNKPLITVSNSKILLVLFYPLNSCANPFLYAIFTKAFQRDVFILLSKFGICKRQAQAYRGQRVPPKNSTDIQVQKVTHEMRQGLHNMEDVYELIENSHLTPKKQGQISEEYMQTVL
Sequence of Luciferin 4-monooxygenase (Photinus pyralis) (P08659 whole entry, looked up): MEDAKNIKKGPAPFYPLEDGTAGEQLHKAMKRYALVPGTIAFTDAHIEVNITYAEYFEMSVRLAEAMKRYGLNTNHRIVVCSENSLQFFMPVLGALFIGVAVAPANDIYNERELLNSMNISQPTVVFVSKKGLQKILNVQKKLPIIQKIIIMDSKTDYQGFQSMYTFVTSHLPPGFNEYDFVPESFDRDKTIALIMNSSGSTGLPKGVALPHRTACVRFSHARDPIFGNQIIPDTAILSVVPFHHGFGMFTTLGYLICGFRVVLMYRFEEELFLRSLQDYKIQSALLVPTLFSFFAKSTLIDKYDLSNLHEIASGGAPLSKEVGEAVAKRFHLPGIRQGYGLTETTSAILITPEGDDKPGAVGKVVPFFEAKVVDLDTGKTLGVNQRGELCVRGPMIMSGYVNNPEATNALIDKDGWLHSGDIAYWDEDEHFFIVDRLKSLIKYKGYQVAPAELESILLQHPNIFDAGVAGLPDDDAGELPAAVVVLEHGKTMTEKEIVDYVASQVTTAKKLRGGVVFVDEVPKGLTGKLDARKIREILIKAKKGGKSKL
Sequence of Nuclear receptor subfamily 1 group I member 3 (Homo sapiens) (Q14994 whole entry, looked up): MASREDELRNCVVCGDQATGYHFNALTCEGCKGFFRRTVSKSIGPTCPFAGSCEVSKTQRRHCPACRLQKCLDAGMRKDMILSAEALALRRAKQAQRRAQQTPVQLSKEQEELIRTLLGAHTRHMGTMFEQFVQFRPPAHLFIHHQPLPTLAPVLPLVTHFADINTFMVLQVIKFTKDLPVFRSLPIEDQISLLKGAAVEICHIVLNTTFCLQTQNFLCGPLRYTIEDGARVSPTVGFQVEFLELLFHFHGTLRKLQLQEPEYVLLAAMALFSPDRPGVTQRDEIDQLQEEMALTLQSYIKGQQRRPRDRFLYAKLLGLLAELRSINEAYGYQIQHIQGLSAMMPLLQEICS

O=C1c2c(O)ccc(O)c2C(=O)c2c(NCCNCCO)ccc(NCCNCCO)c21
active: [1] 0.119 µM | [3] 1.44 µM | [6] 3.35 µM | [7] 3.76 µM | [8] 4.22 µM
inactive: [2] | [4] | [5] | [9]

Cc1c(-c2ccc(O)cc2)n(Cc2ccc(OCCN3CCCCCC3)cc2)c2ccc(O)cc12
active: [6] 29.8 µM

CCN(CC)CCOc1ccc(C(O)(Cc2ccc(Cl)cc2)c2ccc(C)cc2)cc1 (centres undefined)
inactive: [10] | [11] | [12]
active: [1] 26.6 µM | [6] 33.5 µM

CCc1ccc(O)c(C(C)(C)C)c1
inactive: [10] | [7] | [8] | [13] | [12] | [14]

CCCCCCCCCCCCCC[n+]1ccccc1
active: [6] 27.3 µM | [7] 7.7 µM | [8] 9.69 µM | [15] 48.6 µM | [13] 54.5 µM | [14] 49 µM
inactive: [10] | [16] | [11]

C[n+]1c2cc(N)ccc2cc2ccc(N)cc21 (tested in a mixture with another compound)
inactive: [10] | [14]
active: [1] 23.7 µM

COCC(=O)O[C@]1(CCN(C)CCCc2nc3ccccc3[nH]2)CCc2cc(F)ccc2[C@@H]1C(C)C
active: [1] 26.6 µM | [6] 26.6 µM | [8] 29.8 µM | [15] 29.8 µM | [13] 29.8 µM | [14] 16.9 µM
inactive: [10] | [12]

O=C(Nc1ccc(Cl)c(Cl)c1)c1cc(Cl)cc(Cl)c1O
inactive: [1]
active: [6] 3.06 µM | [10] 3.99 µM | [8] 7.7 µM | [13] 4.33 µM | [14] 19.5 µM

CC(NCCC(c1ccccc1)c1ccccc1)c1ccccc1 (centres undefined)
active: [6] 29.8 µM
inactive: [10] | [16] | [14]

Cc1cc(Nc2ccc(O)cc2)ccc1N
inactive: [1] | [17] | [15] | [11]
active: [6] 30.5 µM | [10] 63 µM | [13] 24.2 µM | [9] 15.3 µM | [14] 24.4 µM

CCN(CC)CCOC(=O)C1(C2CCCCC2)CCCCC1
inactive: [10] | [7] | [15] | [13] | [14]

CC(C)c1ccc(O)c(C(C)C)c1
not listed: [1] | [2] | [3] | [4] | [5] | [14]
inactive: all other assays above

CN(Cc1cc(Br)cc(Br)c1N)C1CCCCC1
inactive: [17] | [6] | [10] | [7] | [13] | [9] | [11] | [14]
